Experimental data from PubChem BioAssay AID588726 (The Scripps Research Institute Molecular Screening Center, 2011).
Among all 360,000 compounds or so, about 8,200 (2.3%) were called active. No stated cut-off is given here; in the data, active means inhibition above about 27%; inactive means the rest. The sample as a whole holds a higher share of actives than the screen did.

These molecules were tested against Fructose-bisphosphate aldolase (Mycobacterium tuberculosis (strain ATCC 25618 / H37Rv)) (UniProt P9WQA3) (assay: M. tuberculosis aldolase activity blockers – biochemical, fluorescence, strain H37Rv, primary screen (AID 588726;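 further: 0% = vehicle and 100% = reference inhibitor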)). Conditions: purified M. tuberculosis FBA, fluorescence read-out, at 1 µM, stronger effect = higher value.
Fructose-bisphosphate aldolase (Mycobacterium tuberculosis (strain ATCC 25618 / H37Rv)), sequence (P9WQA3 whole entry, looked up): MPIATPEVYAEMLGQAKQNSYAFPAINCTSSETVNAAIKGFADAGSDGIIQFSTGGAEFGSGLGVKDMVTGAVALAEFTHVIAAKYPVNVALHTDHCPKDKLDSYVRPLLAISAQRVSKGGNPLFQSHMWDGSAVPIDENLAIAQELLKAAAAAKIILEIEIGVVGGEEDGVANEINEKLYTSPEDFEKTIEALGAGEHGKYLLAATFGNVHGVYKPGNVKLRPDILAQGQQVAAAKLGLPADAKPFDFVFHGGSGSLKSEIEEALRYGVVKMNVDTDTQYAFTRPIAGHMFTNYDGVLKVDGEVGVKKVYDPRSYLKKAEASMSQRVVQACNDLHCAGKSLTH

Row | Compound | inhibition
1 | Cc1cc(N=Nc2ccc3ccccc3c2)ccc1O | -3.13% (inactive)
2 | COc1cccc(NC(=O)CN(C)C(=O)/C=C/c2cc(OC)ccc2OC)c1 | 57.2% (active)
3 | CC(C)OCCCNc1ncnc2c1[nH]c1ccc(F)cc12 | 31.8% (active)
4 | O=C(O)c1[nH]c2ccccc2c1C(c1cccc(O)c1)c1c(C(=O)O)[nH]c2ccccc12 | 0.61% (inactive)
5 | Cc1ccccc1Cn1nc(C)c(NC(=O)C(F)(F)F)c1C | -0.53% (inactive)
6 | O=C(Nc1c(Cl)cccc1Cl)C1CCC1 | 5.25% (inactive)
7 | CCOC(=O)c1c(-c2ccccc2)oc2cc(Br)c(O)c(C=O)c12 | -2.33% (inactive)
8 | CC1C2Cn3c(nc4ccccc43)C1N(C)O2 (stereo not drawn) | -1.64% (inactive)
9 | CCOC(=O)Cc1cc(=O)[nH]c(=O)[nH]1 | 1.01% (inactive)
10 | Cc1ccc(C(CNC(=O)Nc2cccc(C)c2)N2CCN(C)CC2)cc1 (stereo not drawn) | 2.29% (inactive)
11 | CC1=CC=CN2C1=NC(=O)CC2(C)C(=O)N(CC(=O)NC1CCCC1)c1ccccc1C (stereo not drawn) | 164% (active)
12 | c1cnc(NC2C3CC4CC(C3)CC2C4)nc1 (stereo not drawn) | 1.67% (inactive)
13 | CC1(C)CC(=O)c2c(n(S(=O)(=O)c3ccccc3)c3ccc(NS(=O)(=O)c4ccccc4)cc23)C1 | -1.63% (inactive)
14 | CC(=O)C(C)n1cnc2scc(-c3ccc(C)cc3)c2c1=O (stereo not drawn) | -0.72% (inactive)
15 | O=c1[nH]cccc1-c1nc2ccccc2n1Cc1ccc(Cl)cc1 | 187% (active)
16 | CN1C[C@@H](CO)O[C@@H](n2cnc3c(N4CCN(CCO)CC4)ncnc32)C1 | -1.44% (inactive)
17 | CC(C)n1c(CN2CCN(Cc3ccccc3)CC2)nc2ccccc21 | 3.41% (inactive)
18 | CC1C(C)N(C(=O)CCl)c2ccccc2N1C(=O)CCl (stereo not drawn) | -0.21% (inactive)
19 | CCOc1ccc(-c2noc(CCC(=O)NC3CCCC3)n2)cc1OC | 1.23% (inactive)
20 | O=C1C(=O)N(c2ccccc2)C(c2ccccc2)C1c1ccccc1 (stereo not drawn) | 53% (active)
21 | CC(C)N1C(=S)SC(C)(C)C1n1oc(=O)n(-c2ccc(Cl)c(Cl)c2)c1=O (stereo not drawn) | 1.39% (inactive)
22 | Cc1ccc(F)c(S(=O)(=O)NC(=O)C2(C)CCN2C(=O)c2ccco2)c1 (stereo not drawn) | -2.4% (inactive)
23 | CCc1cccc2c(=O)c(C(=O)NCCCOC)c[nH]c12 | 1.41% (inactive)
24 | CCCc1cc(=O)oc2c(C)c(OC(C)C(=O)NCC(O)c3ccccc3)ccc12 (stereo not drawn) | 18.1% (inactive)
25 | CC1CCN(S(=O)(=O)c2ccc3c(ccn3CC(=O)O)c2)CC1 | -0.33% (inactive)
26 | O=C(CCN1CCCCC1)Nc1ccc(F)c(F)c1 | -0.67% (inactive)
27 | C#CCNC(=O)C1=C[C@@H](c2ccccc2)[C@H](CCCO)[C@@H](OCC)O1 | 0.54% (inactive)
28 | COc1ccc(C(=O)Nc2ccc(C(=O)NCC3CCCO3)cc2)c(OC)c1OC (stereo not drawn) | -1.55% (inactive)
